APOBEC3G inh: APOBEC3G (human) deaminase inhibition. Q9HC16. AID 493012. recombinant A3G, ssDNA deamination FAM/TAMRA fluorescence. 0.28% of 330,000 active. inhibition, % at 20 µM;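 active = inhibition of at least 40% at 20 µM, with no more than 30% in the related APOBEC3A deaminase screen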
APOBEC3A inh: blocks human APOBEC3A ssDNA deamination; inhibition, % at 20 µM; P31941; recombinant A3A, FAM/TAMRA ssDNA deamination fluorescence; 0.41% of 330,000 active; AID 493011;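 active = at least 40% inhibition at 20 µM here, with at most 30% in a related deaminase screen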
Target sequence (P31941 whole entry, looked up): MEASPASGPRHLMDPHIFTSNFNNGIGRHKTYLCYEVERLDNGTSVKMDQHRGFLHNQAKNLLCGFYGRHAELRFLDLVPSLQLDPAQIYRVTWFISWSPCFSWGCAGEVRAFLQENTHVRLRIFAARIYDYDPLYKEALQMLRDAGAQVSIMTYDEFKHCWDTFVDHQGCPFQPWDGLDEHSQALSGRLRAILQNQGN
HDAC3 inh: human HDAC3 inhibition. 0.15% of 320,000 active. recombinant HDAC3, fluorogenic peptide/trypsin coupled, fluorescence. AID 2718. O15379. inhibition, % at 8.3 µM; in the data active = inhibition above about 26%, passing the limit was not always enough
Target sequence (O15379 whole entry, looked up): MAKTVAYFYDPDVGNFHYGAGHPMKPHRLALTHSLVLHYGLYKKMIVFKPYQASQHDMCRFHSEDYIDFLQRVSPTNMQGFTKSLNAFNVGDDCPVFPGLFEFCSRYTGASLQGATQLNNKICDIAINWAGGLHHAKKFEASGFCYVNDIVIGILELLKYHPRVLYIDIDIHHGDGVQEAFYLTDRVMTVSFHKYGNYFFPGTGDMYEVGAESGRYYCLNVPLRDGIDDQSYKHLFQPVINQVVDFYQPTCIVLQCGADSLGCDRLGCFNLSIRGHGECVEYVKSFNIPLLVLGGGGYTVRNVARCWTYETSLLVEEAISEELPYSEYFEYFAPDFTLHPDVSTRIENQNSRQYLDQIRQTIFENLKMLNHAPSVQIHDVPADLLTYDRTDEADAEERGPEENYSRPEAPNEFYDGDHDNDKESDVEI
LANA-H2B inh: blocks KSHV LANA binding to histone H2A/H2B; Q9QR71; cell-free LANA-H2A/H2B peptide, fluorescence polarization; inhibition, % (no concentration beside the values); 0.6% of 320,000 active; AID 2629; in the data active = inhibition mostly above about 10%, no sharp cut-off; inactive = mostly below about 6.7%
APOBEC3A confirm: APOBEC3A (human) deaminase inhibition, confirmed; shares compounds with APOBEC3A inh; recombinant A3A, ssDNA deaminase UDG fluorescence assay; inhibition, % at 20 µM; 63% of 1,400 active;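 active = inhibition reaching a set limit, 80% of the first screen's cutoff, at 20 µM in any replicate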
UDG A3A counter: counter-screen for APOBEC3A inhibitors: UDG | shares compounds with APOBEC3A inh | UDG counterscreen, FAM/TAMRA uracil oligo fluorescence | inhibition, % at 20 µM | 1,000 tested, under 10 active | AID 504714; call rule not given here
A number is an active result. Only some compounds are listed: those with a hit (about 1.4% of all), similar ones and a draw of the others.

Screening CC(=O)c1ccc(OCCCC(=O)Nc2cc(S(=O)(=O)N3CCCCC3)ccc2C)cc1 returned APOBEC3G inh inactive, APOBEC3A inh 40 and APOBEC3A confirm inactive.
For CN(C)CCCNc1nc(-c2ccccc2)nc2ccccc12 the results were APOBEC3G inh inactive, APOBEC3A inh inactive, HDAC3 inh inactive and LANA-H2B inh inactive.
Screening COc1ccccc1C1=CC(=O)CC(C)(C)C1=O returned APOBEC3G inh inactive, APOBEC3A inh inactive, HDAC3 inh inactive and LANA-H2B inh inactive.
For Cc1cccc(N2CCN(S(=O)(=O)c3ccc(Cl)nc3)CC2C)c1 (stereo not given) the results were APOBEC3G inh inactive, APOBEC3A inh inactive, HDAC3 inh inactive and LANA-H2B inh inactive.
Cn1c(CNC(=O)c2ccco2)nnc1SCC(=O)N1c2ccccc2Sc2ccccc21 was read as APOBEC3G inh inactive, APOBEC3A inh 62.9, HDAC3 inh inactive, LANA-H2B inh inactive, APOBEC3A confirm 58.5 and UDG A3A counter inactive.
`O=C(CNCc1cccnc1)Nc1cc(C(F)(F)F)ccc1N1CCOCC1` gave APOBEC3G inh inactive, APOBEC3A inh inactive, HDAC3 inh inactive and LANA-H2B inh inactive.
CC(C)(C)N(Cc1ccccc1)C(=O)COC(=O)CCN1C(=O)C2CC=CCC2C1=O (stereo not given) was read as APOBEC3G inh inactive and APOBEC3A inh inactive.
Screening CCn1cc(-c2cc(C(F)(F)F)n3nc(C(=O)O)cc3n2)c(C)n1 returned APOBEC3G inh inactive, APOBEC3A inh 54, HDAC3 inh inactive, LANA-H2B inh inactive, APOBEC3A confirm 29 and UDG A3A counter inactive.
Screening CN(CC(=O)Nc1c(Cl)cccc1Cl)C(=O)CNC(=O)c1ccc2ccccc2c1 returned APOBEC3G inh inactive, APOBEC3A inh 42, HDAC3 inh inactive, LANA-H2B inh inactive, APOBEC3A confirm inactive and UDG A3A counter inactive.
For Cc1ccccc1/C=C/c1cc[n+](C)cc1 the results were APOBEC3G inh inactive, APOBEC3A inh 59, HDAC3 inh inactive, LANA-H2B inh inactive, APOBEC3A confirm 73 and UDG A3A counter inactive.
Screening CC(C)(OC(=O)c1ccc(C#N)cc1)c1cc2ccccc2c(=O)o1 returned APOBEC3G inh inactive, APOBEC3A inh inactive, HDAC3 inh inactive and LANA-H2B inh inactive.
For O=C(NCC1COc2ccccc2O1)c1cc(S(=O)(=O)N2CCOCC2)c(Cl)cc1Cl (stereo not given) the results were APOBEC3G inh inactive, APOBEC3A inh 41.9 and APOBEC3A confirm inactive.
For COCCN(CC(=O)Nc1cccc(C)c1C)C(=O)CN1C(=O)NC2(CCCCC2)C1=O the results were APOBEC3G inh inactive, APOBEC3A inh 41.2, HDAC3 inh inactive, LANA-H2B inh inactive, APOBEC3A confirm 49.5 and UDG A3A counter inactive.
Cc1ccc(OCc2cc(C(=O)N3CCC(c4ccccc4Cl)C3)no2)cc1C (stereo not given) was read as APOBEC3G inh inactive, APOBEC3A inh inactive, HDAC3 inh inactive and LANA-H2B inh inactive.
COc1cc(/C=C/c2cc[n+](C)cc2)ccc1OCC(=O)Nc1ccc(Cl)c(Cl)c1 was read as APOBEC3G inh inactive, APOBEC3A inh 80.8, HDAC3 inh inactive, LANA-H2B inh inactive, APOBEC3A confirm 77.5 and UDG A3A counter inactive.
`CC(C)(C)C1CCC(OC(=O)C[N+]2(C)CCCC2)CC1` (stereo not given) gave APOBEC3G inh inactive, APOBEC3A inh 46.6, HDAC3 inh inactive, LANA-H2B inh inactive, APOBEC3A confirm 79.0 and UDG A3A counter inactive.
For O=C(CCNC(=O)c1ccc(Cl)cc1)Nc1cccc(S(=O)(=O)N2CCCCC2)c1 the results were APOBEC3G inh inactive, APOBEC3A inh inactive, HDAC3 inh inactive and LANA-H2B inh inactive.
`CCOC(=O)c1[nH]c2c(c1C)C(=O)CC(c1ccco1)C2` (stereo not given) gave APOBEC3G inh inactive, APOBEC3A inh inactive, HDAC3 inh inactive and LANA-H2B inh inactive.
For Cc1ccc(S(=O)(=O)N(CC(=O)O)Cc2ccco2)cc1 the results were APOBEC3G inh inactive, APOBEC3A inh 52, HDAC3 inh inactive, LANA-H2B inh inactive, APOBEC3A confirm 56 and UDG A3A counter inactive.
`COc1ccc(N(CC(=O)Nc2cccc(N(C)S(C)(=O)=O)c2)S(=O)(=O)c2ccc(C)cc2)cc1` gave APOBEC3G inh inactive, APOBEC3A inh inactive, HDAC3 inh inactive and LANA-H2B inh inactive.
`CCCCCN(C(=O)CCC(=O)OCc1ccc(Cl)cc1Cl)c1c(N)n(CCCC)c(=O)[nH]c1=O` gave APOBEC3G inh inactive, APOBEC3A inh inactive, HDAC3 inh inactive and LANA-H2B inh inactive.
Screening O=C(COC(=O)c1cc2c(s1)CCC2)Nc1ccc(F)cc1 returned APOBEC3G inh inactive, APOBEC3A inh 45, HDAC3 inh inactive, LANA-H2B inh inactive, APOBEC3A confirm 49 and UDG A3A counter inactive.
`O=C(O)c1ccc2c3c(cccc13)C(=O)N(c1ccccc1)C2=O` gave APOBEC3G inh inactive, APOBEC3A inh 63, HDAC3 inh inactive, LANA-H2B inh inactive, APOBEC3A confirm 55 and UDG A3A counter inactive.
`COc1cc(/C=C/c2cccc[n+]2C)ccc1OCC(=O)Nc1cccc(Cl)c1` gave APOBEC3G inh inactive, APOBEC3A inh 80.8, HDAC3 inh inactive, LANA-H2B inh inactive, APOBEC3A confirm 75.2 and UDG A3A counter inactive.
`CCOc1ccc(OC(=O)c2cccc(S(=O)(=O)N3CCN(C)CC3)c2)cc1` gave APOBEC3G inh inactive, APOBEC3A inh 60, HDAC3 inh inactive, LANA-H2B inh inactive and APOBEC3A confirm inactive.
Screening CC1CCN(Cc2c(O)ccc3c2O/C(=C\c2ccco2)C3=O)CC1 returned APOBEC3G inh inactive, APOBEC3A inh 96.9, HDAC3 inh inactive, LANA-H2B inh inactive, APOBEC3A confirm 36.2 and UDG A3A counter inactive.
Screening CCC(=O)c1c[nH]c(C(=O)N2CCN(c3ccccc3)CC2)c1 returned APOBEC3G inh inactive, APOBEC3A inh inactive, HDAC3 inh inactive and LANA-H2B inh inactive.
`CCOc1ccc(S(=O)(=O)N2CCN(C(=O)CN3C(=O)NC4(CCCC4)C3=O)CC2)cc1` gave APOBEC3G inh inactive, APOBEC3A inh 41, HDAC3 inh inactive, LANA-H2B inh inactive, APOBEC3A confirm 36 and UDG A3A counter inactive.
For CSc1ccc(/C=N/n2c(C3CCCCC3)n[nH]c2=S)cc1 the results were APOBEC3G inh inactive, APOBEC3A inh inactive, HDAC3 inh inactive and LANA-H2B inh inactive.
Screening CCN1CCN(c2ccc(S(=O)(=O)N3CCCCC3)cc2NC(=O)Cc2ccccc2)CC1 returned APOBEC3G inh inactive, APOBEC3A inh 57, HDAC3 inh inactive, LANA-H2B inh inactive, APOBEC3A confirm 64 and UDG A3A counter inactive.
`CC1CCN(C(=O)CSc2nnc3ccc(-c4cccnc4)nn23)CC1` gave APOBEC3G inh inactive, APOBEC3A inh inactive, HDAC3 inh inactive and LANA-H2B inh inactive.
`COc1ccc(NS(=O)(=O)c2cc(NC(=O)c3ccc(=O)[nH]n3)ccc2C)cc1` gave APOBEC3G inh inactive, APOBEC3A inh inactive, HDAC3 inh inactive and LANA-H2B inh inactive.
`CCN1C(N(C)CCc2cccs2)=N[C@@H](c2ccccc2)C(C(=O)OC)=C1C` gave APOBEC3G inh inactive, APOBEC3A inh 52, HDAC3 inh inactive, LANA-H2B inh inactive, APOBEC3A confirm 52 and UDG A3A counter inactive.
